Measured values: PubChem BioAssay (NCI)
Several values for one entry are separate records, joined by “and”; a condition that tells them apart may be missing. Equal entries are not always repeated. About 83,000 compounds went through this panel and 20% of them were active in at least one assay; those are over-represented in the sample as a whole.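 Testing used 96-well plates and a 48-hour single-concentration exposure. Example: -40 means 40% of the starting cells died.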 A number with no mark means an inactive call. Activity calls are given as the source filed them. The calls were made as follows: active = growth percent below 10; inactive = the rest.

Tested on: HL-60(TB) leukemia
Assay: NCI-60 one-dose screen, 48 h (100 = growth as untreated, 0 = no growth, -100 = all killed)
Details: 10 µM unless noted

Structure (SMILES) | growth
CC(=O)Oc1c(C)c(C)c2c(c1C)CCC(C)(CC(=O)OCCCCCCCCCCC[P+](c1ccccc1)(c1ccccc1)c1ccccc1)O2 (configuration not stated) | -34.8% (active)
Fc1ccc(Nc2nc3nonc3nc2Nc2ccc(F)cc2)cc1 | -17.6% (active)
CC1(C)CC2(C)CC(=O)C1C(C(=O)O)C2C(=O)O (configuration not stated) | 97.9%
CCOc1cccc(Nc2nc(N)nc3[nH]c4ccc(O)cc4c23)c1 | 53%
CC[N+](CC)=c1cc2oc3cc(N(C)C)ccc3nc-2cc1C | -8.38% (active)
Cc1ccc(Sc2oc(-c3ccc(C)cc3)nc2[P+](c2ccccc2)(c2ccccc2)c2ccccc2)cc1 | -45% (active)
CCN1c2ccccc2C(Cl)(c2ccc(N(C)C)cc2)c2ccccc21 | 14%
CN1CCN(c2ccc(NC(=O)c3nc4ccc5[nH]ncc5c4c4c3CCCC4)cc2C(F)(F)F)CC1 | 28%
CC(=O)Nc1ccc(/C=C/C(=O)c2ccccc2)cc1 | 79%
CCOC(=O)NC(/C=C/c1ccccc1)NC(=O)OCC | 103%
C=C(C)[C@@H]1CC[C@]2(C(=O)NCCNCCNC(=O)OC(C)(C)C)CC[C@]3(C)[C@H](CC[C@@H]4[C@@]5(C)CCC(=O)C(C)(C)[C@@H]5CC[C@]43C)[C@@H]12 | -14.3% [100 µM] (active)
CCOc1ccccc1/C=N\N=C\c1ccccc1O | 30.6%
CC(=O)c1cccc(OC(=O)c2ccccc2)c1 | 79.9%
NC(=O)c1cc(Br)cc(Br)c1NS(=O)(=O)c1ccccc1 | 92.6%
NC1=NC(c2ccccc2)N=C(Nc2ccccc2)N1 (configuration not stated) | 95.7% and 111%
N#Cc1c(N)[nH]c(S)c1C#N | 99%
CN1CCN(CC#CCn2c3c(c4ccccc42)C[C@]2(C)[C@H]4CC[C@@H]5[C@H]6[C@H]7OC(=O)[C@@]6(CCC7(C)C)CC[C@@]5(C)[C@]4(C)CC[C@H]2C3(C)C)CC1 | 66.3%
CN(C)CCCn1c(=O)c2cc([N+](=O)[O-])ccc2c2cnc3[nH]ccc3c21 | 90.4%
O=C1/C(=C/c2cccc(O)c2)COc2ccc(O)cc21 | 52.1%

Structure (SMILES) | growth
Cn1c2nc3ccccc3c-2nc2ccccc21 | 88.8% and 55.2%
COC1=C(OC)C(=O)C(CCCCCCCCCC[P+](c2ccccc2)(c2ccccc2)c2ccccc2)=C(C)C1=O | -55.9% (active)
COc1ccc([N+](=O)[O-])cc1OC | 85.5% and 99.2%
COc1cc2nc(N3CCC[C@@H](NC(=O)C4COc5ccccc5O4)C3)nc(N)c2cc1OC (some centres not stated) | 105% and 102%
COC1(OC)C2(Cl)C=C(c3ccccc3)C1(Cl)C(Cl)=C2Cl (configuration not stated) | 83.7%
COc1ccc2c(CCC(c3ccccc3)c3ccccc3)c3[n+](cc2c1OC)CCc1cc2c(cc1-3)OCO2 | -40.6% (active)
N#Cc1nc(-c2ccccc2)oc1S(=O)(=O)N1CCOCC1 | 5.5% (active)
Brc1ccc(-n2cc(-c3nn[nH]n3)c(-c3cccs3)n2)cc1 | 104%
Cc1ccc(S(=O)(=O)Nc2sccc2-c2nc(-c3ccccc3)no2)cc1 | 105%
CSc1nnc(-c2cc3c([nH]c4ccccc43)c(-c3cccc(O)c3)n2)n1-c1ccccc1 | 7.59% (active)
CC(O)c1cnc(/C=C2\SC(=S)N(Cc3ccccc3)C2=O)s1 (configuration not stated) | 20.4%
CC1SC(=S)N(c2ccc(Cl)cc2)C1=O (configuration not stated) | 82.7% and 98.2%
COc1cc(/C=N/Nc2nc3c([nH]2)c(=O)n(C)c(=O)n3C)ccc1O | 90.7% and 103%
COc1cc2cc(Oc3ccc(NC(=O)Nc4cc(C(F)(F)F)cc(C(F)(F)F)c4)cc3)c(C)nc2cc1OCCN1CCOCC1 | 1.68% (active)
COc1cc([C@@H]2c3cc4c(cc3[C@H](O)[C@H]3COC(=O)[C@@H]23)OCO4)cc(OC)c1OC | -34.9% (active) and -61% (active)
CCc1ncnc2c1ccn2C(C)c1ccc(OC)c(F)c1 (configuration not stated) | 31.7%
COc1ccccc1NC(=O)OCC#CCOC(=O)Nc1ccccc1OC | 85.4% and 64.8%
O=C1c2ccccc2CN1c1ccccc1 | 75.1%
